Tested on: FGFR3
Conditions: concentration: 1 μM,replicates: in singlicate; n = 1
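Also: KINOMEscan kinase panel screen.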

Row | SMILES | %Inh [%]
1 | C=CC(=O)Nc1cc2c(Nc3ccc(F)c(Cl)c3)ncnc2cc1OCCCN1CCOCC1 [GW781483] | 0
2 | CC(C)Nc1cc(-c2ccc3c(N)n[nH]c3c2)nc(N)n1 [GSK2221681] | 5
3 | COc1ccc(C[C@@H](CN)NC(=O)c2cc(Br)c(-c3ccnc4[nH]ccc34)s2)cc1.Cl.Cl [GSK1389063] | 69
4 | Cc1occc1-c1nc(N)c(OC[C@@H](N)Cc2c[nH]c3ccccc23)cc1-c1cc2c(C)n[nH]c2cn1 [GSK1660450] | 0
5 | Cc1ccc2c(-c3ccncc3)c(-c3ccc(F)cc3)nn2c1.Cl [GW461484] | 4
6 | O=C(NCCCN1CCOC1=O)c1cnc(NCc2cc(Cl)ccc2Cl)nc1NC1CCCC1 | 19
7 | Cc1n[nH]c2ccc(-c3cc(OC[C@@H](N)Cc4ccccc4)cnc3-c3ccoc3)cc12.O=C(O)C(F)(F)F.O=C(O)C(F)(F)F [GSK507358] | 0
8 | Cc1cc2cn[nH]c2cc1-c1cccc2c(N)c(C(N)=O)nnc12 | 0
9 | NC(=O)c1cc(-c2ccccc2)cc2c(C3CCNCC3)c[nH]c12 [GSK301362] | 3
10 | Cc1ccc(-n2nc(C(C)(C)C)cc2NC(=O)Nc2ccc(OCCN3CCOCC3)c3ccccc23)cc1 [GW839464] | 0
11 | CC(C)N1C(=O)Cc2cc(Nc3ncc(C(F)(F)F)c(NCc4cccc(S(C)(=O)=O)c4)n3)ccc21 | 43
12 | O=C(NCCNc1ccnc(NCc2ccc(F)cc2)n1)c1cc2ccccc2s1 [GSK1379944] | 20
13 | CNC(=O)c1ccccc1Sc1ccc2c(/C=C/c3ccccn3)n[nH]c2c1 | 81
14 | Nc1nc(Nc2ccccc2)cc(-c2ccc3c(N)n[nH]c3c2)n1 [GSK2225749] | 18
15 | CCN(CC)CCCCNc1ncc2cc(-c3c(Cl)cccc3Cl)c(NC(=O)NC(C)(C)C)nc2n1 | 95.5
16 | Cc1cc(C(=O)Nc2ccc(Oc3ccc4nc(NC(=O)C5CC5)cn4n3)cc2)nn1-c1ccccc1 | 7
17 | CN(C)CC(O)COc1ccc(Nc2nccc(-c3cnn4nc(N5CCOCC5)ccc34)n2)cc1 (stereo not drawn) [GW767488] | 3
18 | Cl.Cl.Nc1nc(-c2ccc3c(N)n[nH]c3c2)cc(N2CCCC(NC(=O)c3ccccc3)C2)n1 (stereo not drawn) [GSK2286775] | 11
19 | CN(C)CCOc1ccc(-c2cc(-c3c[nH]nc3-c3ccccn3)ccn2)cc1 [GW835314] | 31
20 | C[C@@H]1CCN(C(=O)CC#N)C[C@@H]1N(C)c1ncnc2[nH]ccc12 | 0
21 | Cl.Cl.NC[C@H](CC1CCCCC1)NC(=O)c1cc(Br)c(-c2ccnc3[nH]ccc23)s1 [GSK1581427] | 13
22 | Cl.Cl.NC[C@H](Cc1ccc(C(F)(F)F)cc1)NC(=O)c1cc(Br)c(-c2ccnc3[nH]ccc23)s1 [GSK1487252] | 24
23 | Cl.Oc1cc(-c2nc(-c3ccccc3)[nH]c2-c2ccncc2)ccc1Cl [SB-386023] | 0
24 | C[C@H]1Oc2cc(cnc2N)-c2c(nn(C)c2C#N)CN(C)C(=O)c2ccc(F)cc21 | 0
25 | C[C@@H](Oc1cc(-c2cnn(C3CCNCC3)c2)cnc1N)c1c(Cl)ccc(F)c1Cl | 24
26 | CCn1c(-c2nonc2N)nc2c(C#CC(C)(C)O)nc(OCCN)cc21.Cl.Cl [GSK902056] | 7
27 | CCN(CC)CCOc1ccc(Nc2ncc3cc(-c4c(Cl)cccc4Cl)c(=O)n(C)c3n2)cc1 [SB-601273] | 100

Tested on: FGFR4
Conditions: concentration: 1 μM,replicates: in singlicate; n = 1

Row | SMILES | %Inh [%]
28 | C=CC(=O)Nc1cc2c(Nc3ccc(F)c(Cl)c3)ncnc2cc1OCCCN1CCOCC1 [GW781483] | 0
29 | CC(C)Nc1cc(-c2ccc3c(N)n[nH]c3c2)nc(N)n1 [GSK2221681] | 5
30 | COc1ccc(C[C@@H](CN)NC(=O)c2cc(Br)c(-c3ccnc4[nH]ccc34)s2)cc1.Cl.Cl [GSK1389063] | 93.2
31 | Cc1occc1-c1nc(N)c(OC[C@@H](N)Cc2c[nH]c3ccccc23)cc1-c1cc2c(C)n[nH]c2cn1 [GSK1660450] | 0
32 | Cc1ccc2c(-c3ccncc3)c(-c3ccc(F)cc3)nn2c1.Cl [GW461484] | 4
33 | O=C(NCCCN1CCOC1=O)c1cnc(NCc2cc(Cl)ccc2Cl)nc1NC1CCCC1 | 13
34 | Cc1n[nH]c2ccc(-c3cc(OC[C@@H](N)Cc4ccccc4)cnc3-c3ccoc3)cc12.O=C(O)C(F)(F)F.O=C(O)C(F)(F)F [GSK507358] | 0
35 | Cc1cc2cn[nH]c2cc1-c1cccc2c(N)c(C(N)=O)nnc12 | 0
36 | NC(=O)c1cc(-c2ccccc2)cc2c(C3CCNCC3)c[nH]c12 [GSK301362] | 9
37 | Cc1ccc(-n2nc(C(C)(C)C)cc2NC(=O)Nc2ccc(OCCN3CCOCC3)c3ccccc23)cc1 [GW839464] | 0
38 | CC(C)N1C(=O)Cc2cc(Nc3ncc(C(F)(F)F)c(NCc4cccc(S(C)(=O)=O)c4)n3)ccc21 | 16
39 | O=C(NCCNc1ccnc(NCc2ccc(F)cc2)n1)c1cc2ccccc2s1 [GSK1379944] | 79
40 | CNC(=O)c1ccccc1Sc1ccc2c(/C=C/c3ccccn3)n[nH]c2c1 | 12
41 | Nc1nc(Nc2ccccc2)cc(-c2ccc3c(N)n[nH]c3c2)n1 [GSK2225749] | 0
42 | CCN(CC)CCCCNc1ncc2cc(-c3c(Cl)cccc3Cl)c(NC(=O)NC(C)(C)C)nc2n1 | 28
43 | Cc1cc(C(=O)Nc2ccc(Oc3ccc4nc(NC(=O)C5CC5)cn4n3)cc2)nn1-c1ccccc1 | 13
44 | CN(C)CC(O)COc1ccc(Nc2nccc(-c3cnn4nc(N5CCOCC5)ccc34)n2)cc1 (stereo not drawn) [GW767488] | 1
45 | Cl.Cl.Nc1nc(-c2ccc3c(N)n[nH]c3c2)cc(N2CCCC(NC(=O)c3ccccc3)C2)n1 (stereo not drawn) [GSK2286775] | 0
46 | CN(C)CCOc1ccc(-c2cc(-c3c[nH]nc3-c3ccccn3)ccn2)cc1 [GW835314] | 8
47 | C[C@@H]1CCN(C(=O)CC#N)C[C@@H]1N(C)c1ncnc2[nH]ccc12 | 0
48 | Cl.Cl.NC[C@H](CC1CCCCC1)NC(=O)c1cc(Br)c(-c2ccnc3[nH]ccc23)s1 [GSK1581427] | 16
49 | Cl.Cl.NC[C@H](Cc1ccc(C(F)(F)F)cc1)NC(=O)c1cc(Br)c(-c2ccnc3[nH]ccc23)s1 [GSK1487252] | 57
50 | Cl.Oc1cc(-c2nc(-c3ccccc3)[nH]c2-c2ccncc2)ccc1Cl [SB-386023] | 0
51 | C[C@H]1Oc2cc(cnc2N)-c2c(nn(C)c2C#N)CN(C)C(=O)c2ccc(F)cc21 | 0
52 | C[C@@H](Oc1cc(-c2cnn(C3CCNCC3)c2)cnc1N)c1c(Cl)ccc(F)c1Cl | 0
53 | CCn1c(-c2nonc2N)nc2c(C#CC(C)(C)O)nc(OCCN)cc21.Cl.Cl [GSK902056] | 0
54 | CCN(CC)CCOc1ccc(Nc2ncc3cc(-c4c(Cl)cccc4Cl)c(=O)n(C)c3n2)cc1 [SB-601273] | 97.9
